From PubChem BioAssay (NCATS)
Inconclusive results are not listed. The source made the active and inactive calls. Calls come from the whole dose curve; as a rule, active = well fitted inhibition curve with a large enough effect; inconclusive = small, poorly fitted or top-dose-only effect; inactive = flat fitted curve, though single readings scatter.

Assays:
Assay in all cases: qHTS profiling for inhibitors of Plasmodium falciparum proliferation (AID 504749); note: nearly all actives have a fitted effect of over 60% in size
Conditions in all cases: P. falciparum in erythrocytes, SYBR Green DNA, 72 h; series mostly up to 28.7 µM
C2A = system: C2A
In short: (§1)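 Three-day growth assay of blood-stage parasites in erythrocytes (0.3% parasitemia, 2.5% hematocrit) at 37 C, 5% CO2, quantified by SYBR Green DNA staining after overnight detergent lysis.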

CP185 = system: CP185
In short: as §1

CP191 = system: CP191
In short: as §1

CP192 = system: CP192
In short: as §1

CP194 = system: CP194
In short: as §1

CP201 = system: CP201
In short: as §1

CP203 = system: CP203
In short: as §1

CP211 = system: CP211
In short: as §1

CP215 = system: CP215
In short: as §1

CP217 = system: CP217
In short: as §1

CP237 = system: CP237
In short: as §1

CP238 = system: CP238
In short: as §1

CP247 = system: CP247
In short: as §1

CP250 = system: CP250
In short: as §1

CP252 = system: CP252
In short: as §1

CP256 = system: CP256
In short: as §1

CP260 = system: CP260
In short: as §1

CP262 = system: CP262
In short: as §1

CP265 = system: CP265
In short: as §1

CP266 = system: CP266
In short: as §1

Measured: outcome

CCc1cccc2c3c([nH]c12)[C@@](CC)(CC(=O)O)OCC3
inactive: all assays above

CCOC(=O)C(CCc1ccccc1)NC(C)C(=O)N1Cc2ccccc2CC1C(=O)O (stereo not given)
inactive: all assays above
